Experimental findings from PubChem BioAssay (NCATS) are described below.

Assay [1] concerns the target Cytochrome P450 3A4 (Homo sapiens) (UniProt P08684). Put plainly: qHTS Assay for Inhibitors and Substrates of Cytochrome P450 3A4 (AID 884). For activity change, negative = inhibition: % is set by controls: 0 for no effect and ±100 for the full control effect. Note: nearly all actives have a fitted effect of over 50% in size. Note: potency is the fitted concentration of half-maximal effect. Put shortly: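 20 nM human CYP3A4 with 25 uM Luciferin-PPXE (at KM) in 200 mM KPO4, preincubated 10 min with compound; NADPH regeneration started a 60 min RT reaction. Luciferin detected by luminescence, normalized to 57 uM ketoconazole as full inhibition.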
For orientation: Quantitative high-throughput screening tests each substance at several concentrations.

Assay [2] can be described thus: qHTS Assay for Lipid Storage Modulators (AID 1519; calls by dose curve; for activity change, negative = inhibition: % is set by controls: 0 for no effect and ±100 for the full control effect). The settings on record: Drosophila S3 cells, BODIPY lipid droplet/cell ratio, laser cytometry, cells loaded with oleic acid; for activity change, negative = inhibition: at 57.5 µM (top of the series). A digest of the protocol: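 Cells seeded at 5,000 per well were treated with compounds over a concentration series and loaded with oleic acid (400 uM, as added). Lipid droplet fluorescence (488 nm excitation, 500-530 nm channel) was read by laser-scanning cytometry and normalized to 20 uM Triacsin C.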

Assay [3] has as its target Ubiquitin carboxyl-terminal hydrolase 1 (Homo sapiens) (UniProt O94782). Kind of assay: Inhibitors of USP1/UAF1: Pilot qHTS (AID 504865).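 Note: rhodamine fluorescence freed from ubiquitin-rhodamine substrate followed over time; top concentration of the series differs between compounds; % is set by controls: 0 for no effect and ±100 for the full control effect; nearly all actives have a fitted effect of over 35% in size.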 A digest of the protocol:
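Kinetic fluorescence assay: 1nM USP1/UAF1, 15 min compound preincubation, then 150nM Ub-Rho; 480/540 nm.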

Assay [4] concerns the target DNA dC->dU-editing enzyme APOBEC-3G (Homo sapiens) (UniProt Q9HC16). Kind of assay: qHTS for inhibitors of Vif-A3G interactions: Validation (AID 588379). Note: 0% is about no effect. Put shortly:
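HeLa cells stably expressing Vif and A3G-eYFP, 700 cells/well, incubated overnight at 37 deg C, then exposed to compound overnight at 37 deg C. Inhibition of Vif-mediated degradation read as increased yellow fluorescence (Ex 488/Em 500-530) by laser-scanning cytometry.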

Assay [5] is described as follows: Confirmation and Secondary Assay for Modulators of Hemoglobin Beta Chain Splicing at IVS2 654 locus (AID 910).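 Note: HeLa cells stably carrying EGFP split by mutant beta-globin IVS2-654 intron; per-well total GFP intensity by laser scanning cytometry after 2-day treatment; % of control where 0% means no effect.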 A digest of the protocol: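 Readout: per-well total peak green fluorescence (488 nm ex, 500–520 nm em) from objects 5–250 µm, reflecting correct splicing of an EGFP-654 reporter. Compounds were applied for 2 days at 37 °C to overnight-plated HeLa EGFP-654 cells; controls were DMSO and 500 nM IVS2-654 PNA.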

A short description of assay [6]: Confirmation and Secondary Assay for Modulators of Hemoglobin Beta Chain Splicing at IVS2 705 locus (AID 930).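 Note: HeLa cells stably expressing the EGFP-705 splicing reporter; % of control where 0% means no effect.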 A digest of the protocol: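 Assay measures total GFP intensity per well in HeLa EGFP-705 cells after 2 days with compound; mis-splicing normally truncates EGFP, so fluorescence indicates corrected splicing.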
Assay [7] has as its target Luciferin 4-monooxygenase (Photinus pyralis) (UniProt P08659). Put plainly: Biochemical firefly luciferase enzyme assay for NPC (AID 624030).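 Note: purified P. pyralis luciferase at 10 nM with luciferin and ATP substrate; 0% = DMSO and -100% = full luciferase inhibition by PTC124 control; nearly all actives have a fitted effect of over 70% in size.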 Put shortly: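 Direct inhibition of firefly luciferase enzyme (10 nM final, 50 mM Tris Acetate) assessed by luminescence within 5 minutes. Percent activity scaled between DMSO and PTC124 positive control, with concentration-effect curves classified by fit quality and response.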

In assay [8] the target is Cytochrome P450 3A4 (Homo sapiens) (UniProt P08684). Kind of assay: qHTS Assay for Activators of Cytochrome P450 3A4 (AID 885). Note: nearly all actives have a fitted effect of over 65% in size. Put shortly:
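Steps: enzyme/substrate mix dispensed; compound added, 10 min RT; NADPH regeneration solution added, 60 min RT; luciferin detection buffer stops reaction; 20 min later luminescence measured.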

The mark [9] stands for this setting: measured here: cell count channel max response.
[10] abbreviates: measured here: lipid channel max response.

SMILES strings stand for the structures. Inconclusive results are not listed. The source made the active and inactive calls. Unless noted, calls come from the whole dose curve; as a rule, active = well fitted curve in the direction sought with a large enough effect; inconclusive = small, poorly fitted or top-dose-only effect, or another doubt; inactive = no such curve, though single readings can be large; an effect the other way counts as inactive or inconclusive.

Chain of Ubiquitin carboxyl-terminal hydrolase 1 (Homo sapiens) (O94782 whole entry, looked up): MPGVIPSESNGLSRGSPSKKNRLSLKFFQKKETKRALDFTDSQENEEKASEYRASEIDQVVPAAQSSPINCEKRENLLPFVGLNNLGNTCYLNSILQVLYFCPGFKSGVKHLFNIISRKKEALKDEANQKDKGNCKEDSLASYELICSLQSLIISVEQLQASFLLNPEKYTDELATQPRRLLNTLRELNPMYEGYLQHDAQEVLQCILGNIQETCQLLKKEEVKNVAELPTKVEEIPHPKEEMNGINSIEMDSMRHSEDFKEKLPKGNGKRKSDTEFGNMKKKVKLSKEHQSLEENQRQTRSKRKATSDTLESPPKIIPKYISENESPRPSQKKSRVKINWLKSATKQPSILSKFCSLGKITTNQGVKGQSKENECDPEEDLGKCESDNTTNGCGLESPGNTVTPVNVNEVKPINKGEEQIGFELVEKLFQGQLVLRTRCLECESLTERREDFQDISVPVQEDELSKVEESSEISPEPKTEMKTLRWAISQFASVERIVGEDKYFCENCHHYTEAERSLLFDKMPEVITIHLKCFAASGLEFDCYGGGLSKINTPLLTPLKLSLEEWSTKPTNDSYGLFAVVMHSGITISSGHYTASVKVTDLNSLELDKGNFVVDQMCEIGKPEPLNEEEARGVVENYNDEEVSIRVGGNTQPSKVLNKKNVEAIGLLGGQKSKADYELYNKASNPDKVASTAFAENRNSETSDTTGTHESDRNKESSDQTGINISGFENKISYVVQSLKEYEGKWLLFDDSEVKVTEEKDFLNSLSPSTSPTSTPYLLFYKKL
Chain of Cytochrome P450 3A4 (Homo sapiens) (P08684 whole entry, looked up): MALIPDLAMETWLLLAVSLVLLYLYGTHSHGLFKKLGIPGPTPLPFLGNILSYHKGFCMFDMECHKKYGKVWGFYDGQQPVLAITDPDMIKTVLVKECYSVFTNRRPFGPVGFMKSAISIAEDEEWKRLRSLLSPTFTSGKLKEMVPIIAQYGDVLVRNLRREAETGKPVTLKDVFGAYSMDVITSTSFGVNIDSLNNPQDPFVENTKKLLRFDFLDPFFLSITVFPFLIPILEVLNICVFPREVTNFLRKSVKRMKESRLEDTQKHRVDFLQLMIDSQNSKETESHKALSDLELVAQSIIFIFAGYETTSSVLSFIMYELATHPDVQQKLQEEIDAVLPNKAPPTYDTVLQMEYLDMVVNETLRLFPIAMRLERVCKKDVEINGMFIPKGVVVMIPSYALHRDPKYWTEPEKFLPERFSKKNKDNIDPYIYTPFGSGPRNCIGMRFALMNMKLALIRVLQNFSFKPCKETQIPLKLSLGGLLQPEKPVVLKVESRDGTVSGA
Chain of Luciferin 4-monooxygenase (Photinus pyralis) (P08659 whole entry, looked up): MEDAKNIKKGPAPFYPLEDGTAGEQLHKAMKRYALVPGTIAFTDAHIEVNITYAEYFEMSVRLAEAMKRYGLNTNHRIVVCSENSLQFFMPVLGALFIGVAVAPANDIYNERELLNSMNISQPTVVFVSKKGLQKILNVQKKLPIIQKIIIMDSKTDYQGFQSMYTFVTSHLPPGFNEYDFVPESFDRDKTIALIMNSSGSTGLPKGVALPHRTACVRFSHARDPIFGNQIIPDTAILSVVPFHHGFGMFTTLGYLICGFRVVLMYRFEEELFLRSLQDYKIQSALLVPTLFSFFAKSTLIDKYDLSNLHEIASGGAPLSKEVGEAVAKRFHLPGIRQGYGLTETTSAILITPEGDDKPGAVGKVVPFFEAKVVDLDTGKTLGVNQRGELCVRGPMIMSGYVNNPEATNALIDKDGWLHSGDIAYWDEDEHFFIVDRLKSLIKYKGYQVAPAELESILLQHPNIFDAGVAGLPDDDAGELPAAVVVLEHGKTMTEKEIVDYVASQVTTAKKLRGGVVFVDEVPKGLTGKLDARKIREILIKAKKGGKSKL
Chain of DNA dC->dU-editing enzyme APOBEC-3G (Homo sapiens) (Q9HC16 whole entry, looked up): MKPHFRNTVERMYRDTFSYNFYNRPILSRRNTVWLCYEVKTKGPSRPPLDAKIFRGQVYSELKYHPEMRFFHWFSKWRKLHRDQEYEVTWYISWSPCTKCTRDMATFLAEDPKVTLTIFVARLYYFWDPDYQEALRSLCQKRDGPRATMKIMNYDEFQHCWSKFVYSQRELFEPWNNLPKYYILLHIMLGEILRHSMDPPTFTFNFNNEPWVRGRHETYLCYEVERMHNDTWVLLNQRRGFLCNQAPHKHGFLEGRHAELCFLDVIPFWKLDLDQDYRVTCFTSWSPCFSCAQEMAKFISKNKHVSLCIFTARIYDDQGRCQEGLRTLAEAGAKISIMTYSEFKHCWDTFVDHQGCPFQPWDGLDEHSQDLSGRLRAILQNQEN

Take `COC(=O)CCCC[C@@H]1SC[C@@H]2NC(=O)N[C@@H]21`: the Potency result in assay [1] and in assay [3] was “inactive” each time. Further, in assay [2], the activity change, negative = inhibition is 0.0624% (inactive). Further, the results for the max response in assay [2] (setting [9]) and in assay [2] (setting [10]) were -0.817% and 0.263%, respectively. In addition, the call in assay [4] was inactive.
Turning to `CC1(C)SC2C(NC(=O)C(N)c3ccccc3)C(=O)N2C1C(=O)O` (stereo unspecified), the Potency entry in assay [5], in assay [6], in assay [3] and in assay [7] was “inactive” in each case. In addition, the activity change, negative = inhibition in assay [2] is 7.23% (inactive). The max response in assay [2] (setting [9]) came to 15.7%; in assay [2] (setting [10]), 29.5%.
Consider `Cc1cc(O)cc(O)c1C(=O)O`, for which the Potency in assay [1] is 25.1 µM (active). Besides, the Potency entry in assay [8], in assay [5], in assay [6] and in assay [3] was “inactive” each time. Moreover, in assay [2], the activity change, negative = inhibition was 4.63% (inactive). The max response worked out at 10.6% in assay [2] (setting [9]) and 18.2% in assay [2] (setting [10]).
As to `O=C(O)CCCCC1SCC2NC(=O)NC21` (stereo unspecified), the Potency result in assay [1], in assay [5], in assay [6], in assay [3] and in assay [7] was “inactive” in each case. For the same compound, the activity change, negative = inhibition in assay [2] is 0.834% (inactive). For the same compound, the max response came out at 11.8% in assay [2] (setting [9]) and 16% in assay [2] (setting [10]).
On to `NCC1O[C@@H](OC2C(N)C[C@H](N)[C@@H](O[C@H]3OC(CO)C(O)C(N)C3O)C2O)C(N)C(O)C1O` (stereo partly specified), for which the Potency entry in assay [1], in assay [5], in assay [6], in assay [3] and in assay [7] was “inactive” each time. Also, the activity change, negative = inhibition in assay [2] is 2.92% (inactive). Also, the max response was 11.9% in assay [2] (setting [9]) and 7.99% in assay [2] (setting [10]).
As for `CC1=C(C2=C(C)C(C(C)C)C3=C(C(=O)C(O)C3O)C2O)C(O)C2=C(C(O)C(O)C2=O)C1C(C)C` (stereo unspecified), the Potency entry in assay [1] and in assay [3] was “inactive” throughout. The activity change, negative = inhibition in assay [2] was 1.34% (inactive). Besides, the max response came to 12.4% in assay [2] (setting [9]) and 12.8% in assay [2] (setting [10]). For the same compound, the result in assay [4] was inactive.
Regarding `C=CC1=C(C(=O)O)N2C(=O)C(NC(=O)/C(=N\O)c3csc(N)n3)C2SC1` (stereo unspecified), the Potency entry in assay [5], in assay [6], in assay [3] and in assay [7] was “inactive” throughout. The activity change, negative = inhibition in assay [2] was 3.88% (inactive). The max response in assay [2] (setting [9]) was found to be 11.5%; in assay [2] (setting [10]), 17.7%.
As to `COc1ccc2c(c1OC)C(=O)O[C@H]2C1c2c(cc3c(c2OC)OCO3)CCN1C` (stereo partly specified), the Potency entry in assay [8], in assay [5], in assay [6] and in assay [3] was “inactive” in each case. For the same compound, the activity change, negative = inhibition in assay [2] is 8.59% (inactive). Besides, the max response in assay [2] (setting [9]) came to 20.9%; in assay [2] (setting [10]), 32.4%. The result in assay [4] was inactive.
In the case of `Nc1ncnc2c1ncn2C1CC(O)C(CO)O1` (stereo unspecified), the Potency result in assay [1], in assay [5], in assay [6] and in assay [3] was “inactive” throughout. Further, in assay [2], the activity change, negative = inhibition was -2.62% (inactive). Further, the max response in assay [2] (setting [9]) is -5.57%; in assay [2] (setting [10]) it was -5.3%. For the same compound, the result in assay [4] was inactive.
Turning to `COC(=O)CC1C(C)(C)C(O)C2CC3=C4C=C(OC)OC(c5ccoc5)[C@]4(C)CCC3[C@@]1(C)C2=O` (stereo partly specified), the Potency in assay [1] is 10 µM (active). The Potency result in assay [8], in assay [5], in assay [6] and in assay [3] was “inactive” in each case. The activity change, negative = inhibition in assay [2] is -1.2% (inactive). Further, the max response in assay [2] (setting [9]) was 2.63%; in assay [2] (setting [10]), 3.16%.
As for `O=c1[nH]c(=O)n([C@@H]2O[C@H](CO)[C@@H](O)[C@H]2O)cc1Br`, the Potency entry in assay [1] and in assay [3] was “inactive” in each case. In addition, the activity change, negative = inhibition in assay [2] is -8.5% (inactive). The max response in assay [2] (setting [9]) was -11.6%; in assay [2] (setting [10]), -16.6%. Moreover, in assay [4], the result was inactive.
With `CC(C)[C@H]1CC[C@@H](C)C[C@H]1O`, the Potency result in assay [1] and in assay [3] was “inactive” each time. Also, the activity change, negative = inhibition in assay [2] was -5.33% (inactive). Moreover, the max response is -11.9% in assay [2] (setting [9]) and -15.2% in assay [2] (setting [10]). Moreover, the call in assay [4] was inactive.
